# Compound activity from PubChem BioAssay.
# hERG WT inh – qHTS for Inhibitors of KCHN2 3.1: Wildtype qHTS; Voltage-gated inwardly rectifying potassium channel KCNH2 (Homo sapiens), Q12809; U2OS, BacMam KCNH2, thallium flux FluxOr; stronger effect = lower value; activity change, % at 1.84 µM; 340,000 tested, 0.37% active; AID 720551, 2013;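 active = maximum activity change below -70%; inconclusive = maximum activity change between -70% and -50%; inactive = maximum activity change above -50%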
#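 U2OS cells transduced with wild-type KCNH2 virus are loaded with FluxOr dye for 45 min, and thallium flux is measured in kinetic reads before and after stimulation buffer. Rate constants are normalized to DMSO controls.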
# KCNH2 3.1 inh – qHTS for Inhibitors of KCHN2 3.1: Mutant qHTS. 340,000 tested, 0.95% active. activity change, % (tested at about 1.8 µM). U2OS KCNH2 3.1, thallium flux FluxOr; stronger effect = lower value. Potassium voltage-gated channel subfamily H member 2, brain isoform KCNH2 3.1 (human);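 active = maximum activity change below -70%; inconclusive = maximum activity change from -70% to -50%; inactive = maximum activity change above -50%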;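 note: thallium influx rate constant from kinetic fluorescence after stimulation buffer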
#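 Normalized rate constant (relative to positive and negative DMSO controls) derived from a 2 min kinetic fluorescence read after stimulation; U2OS cells expressing the 3.1 isoform via virus at 1.77 x 10^8 /mL.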
# RXFP1 antagonist – qHTS Assay for Antagonists of the Relaxin Receptor RXFP1; Relaxin receptor 1 (Homo sapiens), Q9HBX9; HEK293-RXFP1, relaxin-stimulated cAMP HTRF, 30 min; stronger effect = lower value; activity change, negative = inhibition, % at 57.5 µM; 350,000 tested, 0.59% active; AID 1259400, 2018;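 active = activity change of -60% or lower, but not beyond a set lower limit; inconclusive = change between -60% and -40%, or beyond the set limit; inactive = change above -40%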
# Target sequence (Q9HBX9 whole entry, looked up): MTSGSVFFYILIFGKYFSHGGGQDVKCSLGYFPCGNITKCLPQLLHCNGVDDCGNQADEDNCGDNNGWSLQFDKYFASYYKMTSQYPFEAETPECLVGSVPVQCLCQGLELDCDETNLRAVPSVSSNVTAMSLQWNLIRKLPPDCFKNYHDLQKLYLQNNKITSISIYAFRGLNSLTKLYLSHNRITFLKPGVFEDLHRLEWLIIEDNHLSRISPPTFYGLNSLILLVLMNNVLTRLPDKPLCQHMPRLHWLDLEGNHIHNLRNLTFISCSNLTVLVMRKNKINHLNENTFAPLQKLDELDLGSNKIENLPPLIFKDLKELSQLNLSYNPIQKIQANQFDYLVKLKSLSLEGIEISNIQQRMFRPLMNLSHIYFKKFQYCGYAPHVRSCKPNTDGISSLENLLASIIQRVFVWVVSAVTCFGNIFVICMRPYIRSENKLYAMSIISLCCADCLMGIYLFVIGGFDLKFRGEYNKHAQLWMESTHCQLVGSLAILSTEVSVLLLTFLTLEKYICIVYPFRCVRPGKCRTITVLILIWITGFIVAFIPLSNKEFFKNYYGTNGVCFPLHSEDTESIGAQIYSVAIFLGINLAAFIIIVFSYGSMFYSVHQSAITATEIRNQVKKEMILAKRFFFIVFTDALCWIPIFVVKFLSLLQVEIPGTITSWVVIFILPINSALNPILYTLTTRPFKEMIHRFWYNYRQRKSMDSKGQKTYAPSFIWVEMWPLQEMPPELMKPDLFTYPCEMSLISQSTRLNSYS
# pAkt inh – HTS Assay for Inhibitors of Akt Phophorylation: Primary Screen. Neuro2A IGF-stimulated pAkt S473 HTRF, 20 min; stronger effect = lower value. 360,000 tested, 0.32% active. activity change, % for hits at 50 µM. AID 651550, 2012; in the data active = activity change below about -80%; inconclusive = mostly about -51% to -80%
#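 Neuro2A cells in DMEM with 0.5% FBS, overnight at 37 deg C, given compound at single 50 µM final, then IGF (6 nM final) for 20 min at 37 deg C. Lysed; phospho-Akt Ser473 by HTRF after 24 h, 665/615 ratio.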
# RXFP1 ag – qHTS Assay for Agonists of the Relaxin Receptor RXFP1. Relaxin receptor 1 (Homo sapiens), Q9HBX9. AID 2676, 2010. 370,000 tested, 0.3% active. HEK293T-RXFP1 cAMP TR-FRET, 30 min; response scale: percent of porcine relaxin response, buffer zero. Potency, µM (doses to about 57.5 µM), inactives show at the highest dose activation, most hits filed as activators; active = well fitted activation curve with a large enough effect; inconclusive = small, poorly fitted or top-dose-only effect; note: potency is the fitted concentration of half-maximal effect; nearly all actives have a fitted effect of over 60% in size
#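 HEK293 cells stably expressing RXFP1, treated 30 min at 37C with compounds plus PDE4 inhibitor Ro 20174; cAMP measured by HTRF TR-FRET. Normalized to buffer and 29 nM porcine relaxin; EC50 by Hill fit.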
# * = called active by the depositor; i = inactive; ? = inconclusive; / = no result shown. In the library only some 1.7% were active in any assay of this set; here they are far more common. % is set by controls: 0 for no effect and ±100 for the full control effect.
SMILES,hERG WT inh,KCNH2 3.1 inh,RXFP1 antagonist,pAkt inh,RXFP1 ag
Cc1cccc(OCC(=O)NCC(C)(C)N2CCOCC2)c1,13.9,-153.1*,8.1,i,0.3%
O=C(N/N=C/c1cccnc1)c1ccc([N+](=O)[O-])cc1Cl,2.0,1.7,1.8,-82.5%*,-1.0%
COc1ccccc1CNC(=O)Cn1ncc2c3ccccc3n(Cc3ccccc3C)c2c1=O,/,/,3.2,/,-2.5%
COc1cc(CN2CCC(CO)(CCOc3ccccc3)CC2)cc(OC)c1OC,/,6.3,-2.5,i,3.8%
Cc1nnc(N2CCCC(C(=O)NCc3ccc(OC(C)C)cc3)C2)c2nn(-c3ccccc3)c(C)c12 (stereo not drawn),-9.1,-81.6*,-31.7,i,3.9%
Cc1ccc(S(=O)(=O)O/N=C2\CCCc3ccccc32)cc1,0.4,-19.1,-0.6,i,0.7%
O=c1[nH]c2cc3c(cc2cc1CN(CCN1CCOCC1)C(=S)NCC1CCCO1)OCO3 (stereo not drawn),4.1,6.9,-2.8,i,16.5%
COc1ccc(CC2(CO)CCN(Cc3cnn(-c4ccccc4OC)c3)CC2)cc1,24.8,-24.0,-3.8,i,-2.2%
COc1ccc(CNC(=O)c2cc3c(=O)n(Cc4ccco4)ccc3nc2C)cc1,/,/,-4.6,/,2.3%
Cc1ccc(C)c(NC(=O)COC(=O)c2cccc(S(=O)(=O)N3CCCCC3)c2)c1,?,-3.8,-8.5,i,-0.1%
CSc1ncc2ncn(C3OC(CO)C(O)C3O)c2n1 (stereo not drawn),22.5,-5.1,-18.0,i,4.7%
CCOC(=O)c1c(/N=C/C2C(=O)CC(C)(C)CC2=O)sc2c1CCCC2,-8.9,19.7,-0.8,i,0.5%
O=C(Nc1ccc(NC(=S)NC(=O)c2cccs2)cc1)c1ccco1,-7.1,-29.2,-3.1,i,0.6%
O=C(/C=C/c1ccc(-c2ccccc2[N+](=O)[O-])o1)c1ccco1,-3.1,-8.8,-63.5*,i,1.3%
COc1ccc(N(CC(O)Cn2c(C)nc3ccccc32)S(=O)(=O)c2ccc(C)cc2)cc1 (stereo not drawn),?,-101.7*,4.7,i,1.0%
CC(C)C1N(C(=O)N(C)C)CCN1S(=O)(=O)c1ccccc1 (stereo not drawn),9.7,-141.0*,-7.1,i,0.1%
CCOC(=O)Cn1nnnc1CN1CCN(c2ccc(OC)cc2)CC1,i,-3.8,-3.8,i,-0.1%
COCCn1c(=O)[nH]c2cc(C(=O)NCCN3CCN(c4cccc(Cl)c4)CC3)ccc2c1=O,-2.1,4.6,-0.6,-118.1%*,0.8%
O=C(O)CCn1c(C2CCCCC2)nc2ccccc21,-15.5,4.2,9.4,i,-0.5%
CCN(CC)C(=O)C1CCCN(C/C=C/c2ccccc2)C1 (stereo not drawn),11.1,-11.3,-5.8,-104.6%*,2.2%
CC(=O)Nc1ccc(N=Cc2ccc(OCc3ccccc3)cc2)cc1,-3.4,9.4,15.8,i,-2.9%
CCN1CCN(CC(=O)Nc2ccc(N(C)C)cc2)CC1,-3.8,-5.7,-15.9,i,-1.6%
CCN1CCN(c2cc(C)c3cc(NC(=S)N(C)Cc4ccccc4)ccc3n2)CC1,-7.3,-70.1*,-4.6,i,0.1%
COc1cc(C(=O)Nc2ccc(-c3nnc(-c4ccco4)o3)cc2)cc(OC)c1OC,-7.1,0.7,-8.3,-101.9%*,0.5%
CC(C)CC(C(=O)O)C(C)CC(=O)Nc1ccn(-c2ccccc2)n1 (stereo not drawn),0.0,31.4,4.8,-108.5%*,-2.2%
Cc1sc2nc(CSc3ccccc3)nc(N3CCC(C(N)=O)CC3)c2c1C,/,3.1,-0.8,i,1.4%
CCOc1ccc(C(=O)N2CCN(c3cccc(Cl)c3)CC2)cc1,/,-14.1,-2.0,i,0.4%
CCOc1cccc(/C=C2/NC(=O)N(CC(=O)Nc3cccc(C)c3)C2=O)c1O,-4.2,6.9,-77.4*,i,-0.8%
COc1ccc(CSC2=NCCN2)cc1Cl,-1.9,-19.9,8.7,i,2.5%
